Several values for one entry are separate records, joined by “and”; a condition that tells them apart may be missing. Equal values may be shown once. Hit rate of the full screen: of about 260,000 compounds, about 1,500 (0.58%) were called active. Roughly 5% stayed inconclusive and do not appear here.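 The calls were made as follows: active = inhibition above a set limit at one or more doses, reproduced on every date tested; inconclusive = results disagree between test dates, or hit never tested in dose response; inactive = the rest.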 Only a sample is shown. Potency and affinity values are given separately.
Molecular target: Virion infectivity factor (Human immunodeficiency virus type 1 group M subtype B (isolate BH10)) + Virion infectivity factor (Human immunodeficiency virus type 1 group M subtype B (isolate BRU/LAI)) + Virion infectivity factor (Human immunodeficiency virus type 1 group M subtype B (isolate PCV12)) + Virion infectivity factor (Human immunodeficiency virus type 1 group M subtype B (isolate HXB2)) + DNA dC->dU-editing enzyme APOBEC-3G (Homo sapiens) (UniProt P69720+P69721+P69722+P69723+Q9HC16)
Experiment: HIV-1 Vif–A3G interaction blockers – biochemical, TR-FRET, GST-Vif 1-94, biotin-A3G peptide, dose response retest, primary screen (AID 1117319);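 also: Vif residues 1-94 fused to GST binding biotinylated APOBEC3G peptide 110-148; 0% = full assay without inhibitor and 100% = GST in place of GST-Vif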
Conditions: TR-FRET GST-Vif / biotin-A3G peptide binding; hits give high values

inhibition, inactive:
COC(=O)c1cccc(NC(=O)CSCc2ccccc2)c1 6.61%, O=C(Nc1ccsc1C(=O)N1CCCC1)c1ccccc1 -3.04%, CCOc1cccc(C2C(C#N)=C(N)Oc3cc(C)n(Cc4ccccn4)c(=O)c32)c1OCC (centres undefined) 14.3%, CCOC(=O)c1nn(-c2ccc(C)cc2)c(=O)cc1OCC(=O)Nc1cccc(C)c1 -4.53%, COC(=O)c1c(NC(=O)c2ccco2)sc2c1CC(C)(C)NC2(C)C -5.88%, CN(c1ccccc1)P(=O)(N(C)c1ccccc1)N(C)c1ccccc1 -2.89%, CCCCNC(=O)CCn1nc(-c2ccccc2)c2ccccc2c1=O -4.86%, COc1ccc(-c2cc(-c3n[nH]c(=S)n3-c3cccc4ccccc34)[nH]n2)cc1 32.6%, Cc1ccn2c(-c3csc(NCc4ccco4)n3)c(C)nc2c1 16.9%, Cc1nc2ccccn2c1-c1csc(NCc2ccco2)n1 5.14%, CC(=O)Oc1ccccc1/C=C1\CCOC1=O 13.1%, O=C(NCCN1C(=O)S/C(=C\c2ccc(Cl)c(Cl)c2)C1=O)c1cnccn1 20.5%, O=C(c1cc([N+](=O)[O-])ccc1N1CCOCC1)N1CCN(c2ccc([N+](=O)[O-])cc2)CC1 11.3%, COc1ccccc1CNC(=O)c1csc2c1CCCC2 10.6%, O=C(NCc1ccccc1)c1csc2c1CCCCC2 -0.06%, [O-]/C(=C(\C(=S)Nc1ccc(SC(F)F)cc1)[n+]1ccccc1)c1ccc(Cl)cc1Cl -10.3%, COc1cccc(OC)c1C(=O)Nc1nc(-c2ccccc2)cs1 -5.24%, CC(NC(=O)COc1ccccc1Cl)c1ccccc1 (centres undefined) -5.9%, CCn1c(SCC(=O)NNC(=O)c2ccc(OC)cc2)nnc1-c1ccco1 -0.44%, CC(=O)Nc1ccc(/C(N=Nc2ccccc2)=N/N=C(N)N)cc1 16.3%, Oc1ccc(/C=N\Nc2nncc(-c3ccccc3)n2)cc1 -5.32%, O=C1c2cc(Br)ccc2OC2C=CC=CC12 (centres undefined) -11.4%, COc1cccc(CNCCc2c[nH]c3ccccc23)c1OCc1ccc(F)cc1 1.44%, COc1cc(CNCCc2c[nH]c3ccccc23)ccc1OCc1ccc(F)cc1 12.4%, COc1ccc(C(=Cc2cc(OC)c(OC)cc2[N+](=O)[O-])C(=O)O)cc1 2.43%, CCOC(=O)c1cc2c(C)n(-c3ccc(OCC)cc3)c(C)c2ccc1=O 27.2%, O=C(O)C1Nc2c(C(F)(F)F)ccc(Cl)c2C2C=CCC12 (centres undefined) 24.9%, O=C(O)C1Nc2c(Cl)cc(Cl)cc2C2C=CCC12 (centres undefined) 63.7%, O=[N+]([O-])c1c(O)c(Cl)cc(Cl)c1Cl (tested in a mixture with another compound) -1.68%, Cc1noc(C)c1COC(=O)c1cnc(Cl)c(Cl)c1 3.39%, O=C(O)C12CC3CC(C1)CC(n1cnc(Cl)n1)(C3)C2 23.7%, Cc1nnc(Oc2ccccc2F)c2ccccc12 0.32%, Cc1cc(C)c(NC(=O)c2ccc(S(=O)(=O)N3CCOCC3)cc2)c(C)c1 -5.2%, Cc1cc(C)c2c(c1)C1C=CCC1C(c1ccc(S(=O)(=O)N3CCOCC3)cc1)N2 (centres undefined) 27.8% and -8.85%, Cc1ccc(CN2CC(C(=O)Nc3cccc(S(=O)(=O)N4CCCCC4)c3)CC2=O)cc1 (centres undefined) 14.4%, COc1ccc(/C=N/NC(=O)c2cc(-c3ccccc3OC)nc3ccccc23)cc1COC(C)=O -2.13%, COc1ccc(-c2cc(C(=O)N/N=C/c3ccc4c(c3)OCO4)c3ccccc3n2)c(OC)c1 -3.1%, CC(C)(C)c1cc(C(=O)Nc2ccccc2)ccn1 11.4%, Cc1ccccc1C(=O)O/N=C(\c1ccccc1)c1ccccn1 5.71%, O=C(O)c1ccc2c(c1)-c1cc(C(=O)O)ccc1S2(=O)=O -4.26%, Cc1nonc1-c1csc(N)n1 -6.95%, Cc1ccn2cc(C34CC5CC(CC(C5)C3)C4)nc2c1 17%, COc1cc(NC(=O)CSc2ccc(-c3ccco3)nn2)cc(OC)c1 0.78%, CN(CCO)c1cc(Sc2nc3ccccc3s2)c2nonc2c1[N+](=O)[O-] 1.28%, CCN(CC)c1cc(NCCO)c([N+](=O)[O-])c2nonc12 0.97%, CCC(=O)OCCNc1cc(Sc2nc3ccccc3s2)c2nonc2c1[N+](=O)[O-] 5.25%, CC(=O)OCCCNc1cc(Sc2ccc(C)cc2)c2nonc2c1[N+](=O)[O-] 15.4%, CCC(=O)OCCNc1cc(Sc2nccn2C)c2nonc2c1[N+](=O)[O-] -4.53%, Cc1ccc(Sc2cc(NCCCO)c([N+](=O)[O-])c3nonc23)cc1 9.02%, CC(C)CCSc1cc(NCCO)c([N+](=O)[O-])c2nonc12 -1.66%, CCC(=O)OCCNc1cc(SCCC(=O)OC)c2nonc2c1[N+](=O)[O-] 20%, CCCN1CCc2c(sc(NC(=O)CCS(=O)(=O)c3ccccc3)c2C(N)=O)C1 0.13%, CCOC(NC(=O)c1ccccc1)C(NC(=O)c1ccccc1)OCC (centres undefined) -1.18%, COc1ccccc1CC(O)CC1c2c(cc3c(c2OC)OCO3)CCN1C (centres undefined) -0.54%, CC(=O)c1cc(C)ccc1OC(=O)c1cccc2nc(C)oc12 3.65%, COC(=O)c1ccccc1N=Nc1c(C)n[nH]c1C -7.02%, COC(=O)CN1C(=O)C2(OCCCO2)c2cc(Br)ccc21 -2.05% and -8.37%, CN1CCN(C(=O)c2cc3c(C(F)(F)F)nn(C)c3s2)CC1 6.37%, O=C(COc1ccc(Cl)cc1Cl)N(Cc1ccco1)C1CCS(=O)(=O)C1 (centres undefined) -2.82%

Source: PubChem BioAssay AID1117319 (Southern Research Institute, 2015)
